Potency and outcome data for nine compounds are collected here from PubChem BioAssay (Tox21).

Molecules are shown by their SMILES. Results filed as inconclusive are left out. Active and inactive are the calls of the source. Unless noted, calls come from the whole dose curve; as a rule, active = well fitted curve in the direction sought with a large enough effect in the repeat runs; inconclusive = weak or mixed curves; inactive = no such curve, though single readings can be large; an effect the other way counts as inactive or inconclusive.

The target of assay [1] is Estrogen receptor beta (Homo sapiens) (UniProt Q92731). The assay is described as follows: qHTS assay to identify small molecule agonists of the estrogen receptor beta (ER-beta) signaling pathway (AID 1259377; active = well fitted activation curve with a large enough effect in the signal ratio in the repeat runs, not every such curve was filed as active; the % refers to the signal ratio). The essentials:
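Read-out: beta-lactamase FRET fluorescence. Cell line: ER-beta-UAS-bla HEK293T in 2% charcoal-stripped FBS. Exposure: 16 hr at 37C. Substrate step: 2 h at room temperature.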

For assay [2] the target is unchanged. The assay can be described thus: qHTS assay to identify small molecule antagonists of the estrogen receptor beta (ER-beta) signaling pathway (AID 1259378; active = well fitted inhibition curve with a large enough effect in the signal ratio in the repeat runs, not every such curve was filed as active; the % refers to the signal ratio). The essentials:
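Antagonist mode: compounds added to beta-lactamase reporter HEK293T ER-beta-UAS cells stimulated with E2 (1nM final), 16 hr at 37C. LiveBLAzer B/G FRET substrate, 2 hours room temperature, fluorescence read-out.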

The nature of assay [3]: qHTS assay to identify small molecule agonists of the androgen receptor (AR) signaling pathway in the presence of an antagonist - cell viability counter screen (AID 1259379).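 Note: MDA-kb2 human breast cancer cells carrying an MMTV luciferase reporter; series mostly up to about 92 µM; nearly all actives have a fitted effect of over 25% in size.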 Put shortly:
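In MDA-kb2 cells (human breast carcinoma, MMTV-luciferase), compounds at 15 concentrations plus 3.0uM nilutamide; 16 hr, 37C, 0% CO2; CellTiter-Fluor fluorescence read for viability.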

A short description of assay [4]: qHTS assay to identify small molecule agonists of the estrogen receptor beta (ER-beta) signaling pathway - cell viability counter screen (AID 1259380). Note: nearly all actives have a fitted effect of over 30% in size. Note: potency is the fitted concentration of half-maximal effect. The essentials: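 Viability of ER-beta-UAS-bla HEK293T cells was determined by CellTiter-Glo luminescence following 16 hr treatment with test compounds at 37C.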
The nature of assay [5]: qHTS assay to identify small molecule antagonists of the estrogen receptor beta (ER-beta) signaling pathway - cell viability counter screen (AID 1259382).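 Note: HEK293T cells carrying ER-beta-UAS-bla reporter stimulated with estradiol; series mostly up to about 92 µM; nearly all actives have a fitted effect of over 55% in size.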 Put shortly:
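Tox21 10K library tested in qHTS format on ER-beta-bla HEK293T cells stimulated with 1nM E2; 16 hr treatment at 37C. Same-well CellTiter-Glo luminescence served as the cell viability measure.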

Assay [6] has as its target Estrogen receptor (Homo sapiens) (UniProt P03372). The assay can be described thus: qHTS assay to identify small molecule agonists of the estrogen receptor alpha (ER-alpha) signaling pathway in the presence of an antagonist (AID 1259383; calls by dose curve; note: top concentration of the series differs between compounds; nearly all actives have a fitted effect of over 15% in size). Put shortly: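 In VM7Luc4E2 cells, 4,000 per well, compounds at 15 concentrations were co-incubated 22hr at 37C with 10.0nM final ICI-182,780. Luminescence from the stably transfected 4×ERE-luciferase reporter was recorded 30min after ONE-Glo addition.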

Assay [7] can be described thus: qHTS assay to identify small molecule agonists or antagonists of the thyroid stimulating hormone receptor (TSHR) signaling pathway - wild type cell line counter screen (AID 1259384; calls by dose curve). Put shortly:
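Counter screen in untransfected Hek293: compounds (15-point titration, triplicate) plus phosphodiesterase inhibitor Ro20-1724 added after 18 h plating; 30 min RT. Intracellular cAMP via competitive d2/cryptate immunoassay, 1 h incubation.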

A short description of assay [8]: qHTS assay to identify small molecule agonists of the estrogen receptor alpha (ER-alpha) signaling pathway in the presence of an antagonist - cell viability counter screen (AID 1259386).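 Note: cells exposed to compounds for 22 h at 37 °C before the viability read; nearly all actives have a fitted effect of over 30% in size.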 Note: potency is the fitted concentration of half-maximal effect. Put shortly:
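Fluorescent CellTiter-Fluor viability signal from VM7Luc4E2 cells, with the reagent added during the final hour of a 22hr compound exposure at 37C in the presence of 10.0nM ICI-182,780.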

The nature of assay [9]: qHTS assay to identify small molecule antagonists of the progesterone receptor (PR) signaling pathway - cell viability counter screen (AID 1346798). Note: nearly all actives have a fitted effect of over 50% in size. Note: potency is the fitted concentration of half-maximal effect. Put shortly: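 Following a 4 hr attachment, PR-UAS-bla HEK293T cells in charcoal-stripped FBS medium were exposed to compounds with R5020 for 16 hr; CellTiter-Glo was added and luminescence read after 30 min at room temperature.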

A short description of assay [10]: qHTS assay to identify small molecule antagonists of the TGF-beta/Smad signaling pathway - cell viability counter screen (AID 1346824). Note: nearly all actives have a fitted effect of over 50% in size. The essentials: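 Cytotoxicity counter-screen run in the same wells as the beta-lactamase Smad reporter read: CellTiter-Glo luminescence after 30 min at room temperature. HEK 293T SBE-bla cells had 5 hr compound exposure at 37 C with TGF-beta1 (0.25 ng/mL stock).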

The nature of assay [11]: qHTS assay to identify small molecule agonists of the TGF-beta/Smad signaling pathway - cell viability counter screen (AID 1346829). Note: top concentration of the series differs between compounds; nearly all actives have a fitted effect of over 45% in size. Put shortly:
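Cytotoxicity counter screen: CellTiter-Glo luminescence (30 min, room temperature) measured in the SBE-bla HEK 293T reporter wells after 5 hr compound treatment at 37 C and the 2 hr substrate step.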

Assay [12] is described as follows: qHTS assay to identify small molecule agonists of the TGF-beta/Smad signaling pathway (AID 1346859; active = well fitted activation curve with a large enough effect in the signal ratio in the repeat runs, not every such curve was filed as active; the % refers to the signal ratio; note: series mostly up to about 77 µM). Put shortly: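 Each well held 4,000 SBE-bla HEK 293T cells incubated overnight before compound addition; 5 hr later the cleavable FRET substrate went on for 2 hr at room temperature, and fluorescence was read at two emissions.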
Assay [13] addresses Thyrotropin receptor (Homo sapiens) (UniProt P16473). The assay is described as follows: qHTS assay to identify small molecule antagonists of the thyroid stimulating hormone receptor (TSHR) signaling pathway (AID 1259385; calls by dose curve; note: nearly all actives have a fitted effect of over 20% in size). Put shortly:
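Antagonist mode: compound-treated TSHR-expressing HEK293 cells were stimulated with 1.5 ng/mL TSH (final) in presence of Ro20-1724 for 30 min at RT. HTRF cAMP detection after 1 h; each compound tested at 15 concentrations, triplicate.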

Assay [14] concerns the target Progesterone receptor (Homo sapiens) (UniProt P06401). The assay is described as follows: qHTS assay to identify small molecule agonists of the progesterone receptor (PR) signaling pathway (AID 1346784; calls by dose curve; note: nearly all actives have a fitted effect of over 30% in size). Put shortly: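 Compounds were tested for PR agonism in HEK 293T cells bearing a beta-lactamase gene under UAS control. Treatment lasted 16 hr at 37C; signal came from fluorescence of a FRET substrate.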

For assay [15] the target is unchanged. The assay is described as follows: qHTS assay to identify small molecule antagonists of the progesterone receptor (PR) signaling pathway (AID 1346795; active = well fitted inhibition curve with a large enough effect in the signal ratio in the repeat runs, not every such curve was filed as active; the % refers to the signal ratio; note: potency is the fitted concentration of half-maximal effect). The essentials: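 In HEK293T cells bearing the PR-UAS-bla reporter, compound effects on promegestone-driven (1 nM) beta-lactamase expression are assessed after 16 hr using a fluorescent FRET substrate incubated 2 hr at room temperature.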

Assay [16] can be described thus: qHTS assay to identify small molecule agonists of the progesterone receptor (PR) signaling pathway - cell viability counter screen (AID 1346799; calls by dose curve; note: nearly all actives have a fitted effect of over 45% in size). The essentials:
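Here, 3,000 PR-UAS-bla HEK293T cells per well were treated with compounds for 16 hr after a 6 hr preincubation at 37C and 5% CO2; cell viability is the CellTiter-Glo luminescence signal.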

A short description of assay [17]: qHTS assay to identify small molecule antagonists of the sonic hedgehog signaling (Shh) pathway (AID 1259369; calls by dose curve; note: nearly all actives have a fitted effect of over 45% in size). The essentials: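 Screening used 3T3Gli1-Luc cells at 2,000 per well, compounds delivered in DMSO, and conditioned medium as agonist stimulus; plates incubated 24hr at 37 C and 5% CO2 before a 30min luciferase step.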
In assay [18] the target is Thyrotropin-releasing hormone receptor (Homo sapiens) (UniProt P34981). The assay can be described thus: qHTS assay to identify small molecule antagonists of the thyrotropin-releasing hormone receptor (TRHR) signaling pathway (AID 1346877; active = well fitted inhibition curve with a large enough effect in the repeat runs, not every such curve was filed as active; note: series mostly up to about 51 µM). The essentials: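 In this cell-based calcium flux format, HEK293 cells expressing TRHR received test compound for 5 min before the agonist TRH (1 nM final). Dye loading lasted 2 h at 37 °C.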
Thyrotropin-releasing hormone receptor (Homo sapiens), sequence (P34981 whole entry, looked up): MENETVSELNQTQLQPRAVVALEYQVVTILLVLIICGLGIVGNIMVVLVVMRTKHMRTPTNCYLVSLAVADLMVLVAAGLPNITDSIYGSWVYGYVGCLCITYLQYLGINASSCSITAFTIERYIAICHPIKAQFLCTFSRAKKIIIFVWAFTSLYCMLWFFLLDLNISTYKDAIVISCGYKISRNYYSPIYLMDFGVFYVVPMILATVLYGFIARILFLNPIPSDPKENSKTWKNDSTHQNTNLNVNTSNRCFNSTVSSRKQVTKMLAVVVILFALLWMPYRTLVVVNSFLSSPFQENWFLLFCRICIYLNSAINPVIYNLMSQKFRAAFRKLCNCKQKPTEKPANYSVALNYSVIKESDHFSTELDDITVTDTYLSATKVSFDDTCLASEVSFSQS

Assay [19] shares this target. The assay is described as follows: qHTS assay to identify small molecule agonists of the thyrotropin-releasing hormone receptor (TRHR) signaling pathway (AID 1346891; calls by dose curve; note: series mostly up to about 58 µM). Put shortly: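 Screening of agonists relied on calcium signalling in HEK293 cells expressing human TRHR: dye loading 2 h at 37 °C preceded compound addition and a 3-min fluorescence time course.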
The target of assay [20] is Androgen receptor (Homo sapiens) (UniProt P10275). The assay can be described thus: qHTS assay to identify small molecule agonists of the androgen receptor (AR) signaling pathway in the presence of an antagonist (AID 1259381; calls by dose curve; note: nearly all actives have a fitted effect of over 15% in size). The essentials:
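Here, 15-concentration compound series were pin-transferred onto MDA-kb2 MMTV-luciferase cells already dosed with nilutamide (3.0uM final). After 16hr at 37C, ONE-Glo was added and luminescence read 30min later at room temperature.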

Estrogen receptor (Homo sapiens), sequence (P03372 whole entry, looked up): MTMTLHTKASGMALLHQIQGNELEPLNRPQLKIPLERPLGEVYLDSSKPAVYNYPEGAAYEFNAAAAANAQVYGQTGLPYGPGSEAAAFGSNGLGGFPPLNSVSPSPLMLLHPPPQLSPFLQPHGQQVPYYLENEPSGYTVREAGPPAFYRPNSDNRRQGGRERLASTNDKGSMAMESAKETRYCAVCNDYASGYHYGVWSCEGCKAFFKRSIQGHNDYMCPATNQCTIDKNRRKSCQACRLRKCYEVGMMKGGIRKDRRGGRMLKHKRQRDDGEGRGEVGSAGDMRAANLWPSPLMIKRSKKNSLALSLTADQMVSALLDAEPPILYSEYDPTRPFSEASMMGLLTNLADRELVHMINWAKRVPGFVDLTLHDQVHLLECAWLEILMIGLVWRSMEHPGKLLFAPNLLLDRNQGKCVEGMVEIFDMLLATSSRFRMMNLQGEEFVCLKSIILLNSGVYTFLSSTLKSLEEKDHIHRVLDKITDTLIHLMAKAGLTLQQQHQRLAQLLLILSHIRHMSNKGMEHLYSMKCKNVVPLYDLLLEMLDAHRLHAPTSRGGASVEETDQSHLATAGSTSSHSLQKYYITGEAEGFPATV
Thyrotropin receptor (Homo sapiens), sequence (P16473 whole entry, looked up): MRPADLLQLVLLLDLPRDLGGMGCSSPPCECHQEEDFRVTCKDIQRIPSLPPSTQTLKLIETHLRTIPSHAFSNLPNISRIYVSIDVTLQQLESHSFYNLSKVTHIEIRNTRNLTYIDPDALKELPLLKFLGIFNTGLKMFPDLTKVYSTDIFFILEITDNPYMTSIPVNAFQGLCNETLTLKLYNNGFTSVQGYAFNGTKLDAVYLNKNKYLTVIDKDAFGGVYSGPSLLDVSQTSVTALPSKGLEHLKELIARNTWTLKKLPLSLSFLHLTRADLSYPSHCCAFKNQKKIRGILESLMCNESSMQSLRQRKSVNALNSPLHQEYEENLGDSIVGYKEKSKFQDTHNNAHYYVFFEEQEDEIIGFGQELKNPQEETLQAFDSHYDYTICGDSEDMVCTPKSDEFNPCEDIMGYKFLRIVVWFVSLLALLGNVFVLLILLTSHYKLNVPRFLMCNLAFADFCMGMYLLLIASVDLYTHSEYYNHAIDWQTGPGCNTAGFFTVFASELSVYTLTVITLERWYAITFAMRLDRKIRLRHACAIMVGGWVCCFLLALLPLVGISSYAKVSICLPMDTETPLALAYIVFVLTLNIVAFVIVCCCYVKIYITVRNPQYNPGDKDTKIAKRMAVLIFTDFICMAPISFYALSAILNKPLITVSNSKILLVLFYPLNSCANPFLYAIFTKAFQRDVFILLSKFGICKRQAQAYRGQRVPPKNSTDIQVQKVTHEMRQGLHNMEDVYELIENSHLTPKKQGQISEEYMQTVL
Progesterone receptor (Homo sapiens), sequence (P06401 whole entry, looked up): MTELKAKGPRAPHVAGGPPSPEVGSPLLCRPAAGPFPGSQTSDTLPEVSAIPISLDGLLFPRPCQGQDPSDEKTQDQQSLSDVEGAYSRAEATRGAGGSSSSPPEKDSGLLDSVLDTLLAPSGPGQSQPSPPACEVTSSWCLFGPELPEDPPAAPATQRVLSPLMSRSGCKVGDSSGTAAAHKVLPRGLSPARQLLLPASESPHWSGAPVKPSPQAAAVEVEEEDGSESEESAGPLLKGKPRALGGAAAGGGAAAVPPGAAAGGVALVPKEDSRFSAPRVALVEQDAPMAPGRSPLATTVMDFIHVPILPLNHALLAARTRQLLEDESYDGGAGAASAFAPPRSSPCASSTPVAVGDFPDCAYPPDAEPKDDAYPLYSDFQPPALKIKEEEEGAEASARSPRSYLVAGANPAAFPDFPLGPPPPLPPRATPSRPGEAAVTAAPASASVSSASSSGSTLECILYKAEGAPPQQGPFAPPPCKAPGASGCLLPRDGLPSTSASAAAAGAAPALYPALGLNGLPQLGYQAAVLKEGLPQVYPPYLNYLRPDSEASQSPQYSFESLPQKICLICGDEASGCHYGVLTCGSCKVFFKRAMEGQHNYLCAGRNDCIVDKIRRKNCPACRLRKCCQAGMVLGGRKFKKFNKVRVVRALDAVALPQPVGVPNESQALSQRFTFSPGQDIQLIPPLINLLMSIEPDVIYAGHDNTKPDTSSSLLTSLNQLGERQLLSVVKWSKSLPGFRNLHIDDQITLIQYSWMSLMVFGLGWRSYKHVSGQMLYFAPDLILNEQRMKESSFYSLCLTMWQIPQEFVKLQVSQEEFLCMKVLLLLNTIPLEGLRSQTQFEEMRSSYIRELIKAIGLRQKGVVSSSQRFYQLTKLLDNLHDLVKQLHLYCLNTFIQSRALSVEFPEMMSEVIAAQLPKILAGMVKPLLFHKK
Estrogen receptor beta (Homo sapiens), sequence (Q92731 whole entry, looked up): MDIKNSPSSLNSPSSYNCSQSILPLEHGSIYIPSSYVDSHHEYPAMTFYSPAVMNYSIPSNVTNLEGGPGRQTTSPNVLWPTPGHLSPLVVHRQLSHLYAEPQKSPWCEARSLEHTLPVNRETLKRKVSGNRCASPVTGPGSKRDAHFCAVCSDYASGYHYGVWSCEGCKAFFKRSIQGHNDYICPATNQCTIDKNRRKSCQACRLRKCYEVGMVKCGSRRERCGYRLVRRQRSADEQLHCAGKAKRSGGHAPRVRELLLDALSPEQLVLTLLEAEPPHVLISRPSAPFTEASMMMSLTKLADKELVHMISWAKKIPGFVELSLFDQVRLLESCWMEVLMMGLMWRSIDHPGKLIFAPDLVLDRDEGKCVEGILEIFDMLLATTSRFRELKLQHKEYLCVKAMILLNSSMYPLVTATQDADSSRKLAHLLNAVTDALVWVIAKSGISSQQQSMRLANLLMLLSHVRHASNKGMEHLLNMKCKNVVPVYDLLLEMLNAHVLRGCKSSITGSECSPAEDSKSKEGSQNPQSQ
Androgen receptor (Homo sapiens), sequence (P10275 whole entry, looked up): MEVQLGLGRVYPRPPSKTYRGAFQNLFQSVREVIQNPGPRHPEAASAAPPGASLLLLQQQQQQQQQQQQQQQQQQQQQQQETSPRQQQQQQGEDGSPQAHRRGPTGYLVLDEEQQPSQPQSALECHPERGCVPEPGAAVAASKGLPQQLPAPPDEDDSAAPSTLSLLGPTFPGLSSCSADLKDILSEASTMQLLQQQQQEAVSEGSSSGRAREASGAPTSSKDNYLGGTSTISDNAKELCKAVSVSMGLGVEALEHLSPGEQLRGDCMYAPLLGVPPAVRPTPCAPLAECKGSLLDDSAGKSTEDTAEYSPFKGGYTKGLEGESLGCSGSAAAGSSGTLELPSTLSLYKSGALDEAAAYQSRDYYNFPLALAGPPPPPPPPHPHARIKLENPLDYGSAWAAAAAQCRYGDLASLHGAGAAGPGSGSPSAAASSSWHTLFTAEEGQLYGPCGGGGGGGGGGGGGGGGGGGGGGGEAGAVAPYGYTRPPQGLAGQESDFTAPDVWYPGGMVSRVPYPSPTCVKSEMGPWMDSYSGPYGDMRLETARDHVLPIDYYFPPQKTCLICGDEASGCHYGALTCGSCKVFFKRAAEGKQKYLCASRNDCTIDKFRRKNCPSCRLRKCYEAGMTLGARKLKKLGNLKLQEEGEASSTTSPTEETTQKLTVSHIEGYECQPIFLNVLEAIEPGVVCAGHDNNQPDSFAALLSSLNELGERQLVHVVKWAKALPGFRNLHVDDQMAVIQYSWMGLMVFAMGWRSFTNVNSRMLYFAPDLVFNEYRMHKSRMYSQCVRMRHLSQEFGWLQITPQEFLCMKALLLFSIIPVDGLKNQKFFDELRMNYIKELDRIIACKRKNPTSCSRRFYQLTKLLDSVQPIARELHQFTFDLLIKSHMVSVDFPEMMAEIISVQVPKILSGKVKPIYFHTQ

For the compound `C=CC(=O)[O-].C=CC(=O)[O-].[Zn+2]`, the Potency result in assay [1], in [2], in assay [3], in assay [4], in assay [5] and in [6] was “inactive” each time. Besides, the Potency entry in assay [8], in assay [10], in assay [11] and in [12] was “inactive” each time. In assay [7], the compound was classed as inactive. Moreover, the Potency in assay [9] was 67 µM (active).
For the compound `Cc1cc(C)c(N)cc1C`, the Potency entry in assay [1], in assay [2], in assay [3], in [4], in assay [5] and in assay [6] was “inactive” each time. In addition, the Potency entry in [13], in assay [8], in assay [14], in assay [15], in assay [9] and in [16] was “inactive” in each case. Also, the Potency entry in assay [10] and in assay [12] was “inactive” each time. In [7], the compound was called inactive.
Turning to `Brc1cc2ccccc2c2ccccc12`, the Potency result in [17], in [5], in assay [6], in [8], in assay [14] and in [9] was “inactive” throughout. Besides, the Potency entry in assay [10], in assay [11], in assay [12] and in [19] was “inactive” each time. Also, in [4], the Potency is 30.9 µM (active). Besides, in assay [18], the call was inactive.
For the compound `O=Cc1c2ccccc2c(Cl)c2ccccc12`, the Potency entry in assay [17], in assay [4], in assay [5], in assay [6], in assay [8] and in assay [14] was “inactive” throughout. In addition, the Potency result in [9], in assay [16], in assay [10], in assay [11] and in assay [12] was “inactive” in each case.
Take `C/C=C/C=C/C=O`: the Potency entry in [1], in assay [2], in [3], in assay [4], in assay [20] and in assay [5] was “inactive” in each case. For the same compound, the Potency entry in assay [6], in assay [8], in assay [14], in assay [9], in assay [16] and in assay [10] was “inactive” in each case. Moreover, the Potency entry in [11], in assay [12] and in assay [19] was “inactive” each time. In assay [18], the result was inactive.
Take `CCOC(=O)c1ccccc1C(=C1C=C(Br)C(=O)C(Br)=C1)c1cc(Br)c(O)c(Br)c1`: the Potency result in assay [17], in assay [6], in [13], in assay [8], in assay [10] and in assay [11] was “inactive” throughout. Also, the Potency entry in assay [12] and in [19] was “inactive” throughout. Moreover, the Potency in [4] was 57.5 µM (active); in [15], 18.2 µM (active). Besides, the compound was called inactive in [7].
Regarding `Brc1cc(Br)c(Oc2cc(Br)c(Br)cc2Br)cc1Br`, the Potency result in [17], in [3], in assay [6], in assay [8], in assay [14] and in [15] was “inactive” each time. The Potency result in assay [10], in assay [11], in [12] and in assay [19] was “inactive” in each case. For the same compound, the Potency in assay [4] was 29.9 µM (active). Besides, the compound was called inactive in [18].
For `N#[N+]c1ccc2c(S(=O)(=O)[O-])cccc2c1O`, the Potency result in [17], in assay [4], in [5], in [6], in [14] and in [16] was “inactive” in each case. Further, the Potency entry in assay [10], in assay [11], in assay [12] and in assay [19] was “inactive” each time. The Potency in assay [8] is 43.3 µM (active). Also, the result in assay [18] was inactive.
With `C=C(C)CCCC(C)CCO` (centres undefined), the Potency entry in assay [1], in assay [2], in assay [3], in assay [4], in [5] and in assay [6] was “inactive” in each case. Further, the Potency result in assay [13], in assay [8], in assay [14], in assay [15], in assay [9] and in assay [16] was “inactive” in each case. For the same compound, the Potency entry in assay [10], in [11], in assay [12] and in [19] was “inactive” in each case. Also, the call in assay [7] and in assay [18] was inactive.
